Compound activity: PubChem, several laboratories
This is a sample that favours compounds with a hit; in the whole collection about 27% have one here.
CYP2C19 inh: human CYP2C19 inhibition. AID 778. CYP2C19 Supersomes, luciferin-H EGE luminescence, 30 min. P33261. 96,000 compounds, 21% hits. inhibition, % at 5 µM;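 active = CYP2C19 inhibition above a set limit at 5 µM in the primary screen, cut at about 50% in these data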;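 note: plate controls were negative control wells for no effect and 2.5 mM tranylcypromine positive control for full effect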
Cav3 T inh: inhibitors of human Cav3.2 T-type calcium channel. Cav3.2-expressing cells, Fluo-4 calcium fluorescence FDSS; hits give low values. B-score at 10 µM. 100,000 compounds, 4% hits. AID 449739;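 active = single-dose well whose peak fluorescence ratio is a statistical outlier from its plate by either plate-standardised score or position-corrected B-score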
CYP2C9 act: CYP2C9 (human) activation; P11712; recombinant CYP2C9, luciferin-H conversion, luminescence; hits give high values; factor 1 = untreated enzyme, 0 = blocked; activation factor at 5 µM; 96,000 compounds, 1.4% hits;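 active = activation factor of 2 or more for CYP2C9 at a 5 µM dose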;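 note: 0 = sulfaphenazole-blocked wells and 1 = vehicle-only wells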
CYP2C19 act: activators of human cytochrome P450 2C19; P33261; 96,000 tested, under 10 active; activation factor at 5 µM; AID 1025; recombinant CYP2C19, luciferin-H EGE luminescence; hits give high values; 0 = fully inhibited enzyme, 1 = untreated enzyme;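 active = activation factor of at least 2 at 5 µM in the primary screen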;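 note: 0 = wells with 2.5 mM tranylcypromine and 1 = vehicle-only wells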
CYP2C9 inh: human CYP2C9 inhibition; P11712; CYP2C9 Supersomes, luciferin-H conversion, luminescence; inhibition, % at 5 µM; 96,000 compounds, 20% hits;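 active = blocking of liver enzyme CYP2C9 beyond about 50% at 5 µM, limit read from the data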
* marks the source's active call; other numbers are inactive results.

Screening Cc1ccc(C)c(N(C)C(=O)COc2cc(=O)n(C)c3ccccc23)c1 returned CYP2C19 inh 34, Cav3 T inh 0.94, CYP2C9 act 0.6, CYP2C19 act 0.7 and CYP2C9 inh 35.
Screening Cc1n[nH]c(C)c1C(=O)CC1(O)C(=O)N(CCc2ccccc2)c2ccc(Cl)cc21 (stereo not drawn) returned CYP2C19 inh 99*, Cav3 T inh -1.1, CYP2C9 act 0.1, CYP2C19 act 0 and CYP2C9 inh 95*.
Cc1nn(Cc2cccc(C(=O)NC3CCCCC3)c2)c(C)c1Cl was read as CYP2C19 inh 32, CYP2C9 act 1, CYP2C19 act 0.7 and CYP2C9 inh -2.
Screening O=C(CNS(=O)(=O)c1cccs1)N1CCc2ccccc2C1 returned CYP2C19 inh 53*, CYP2C9 act 1.1, CYP2C19 act 0.5 and CYP2C9 inh -13.
For S=C(Nc1ccccc1)N1N=CCC1c1ccccc1 (stereo not drawn) the results were CYP2C19 inh 66*, Cav3 T inh -1.2, CYP2C9 act 0.7, CYP2C19 act 0.3 and CYP2C9 inh 26.
`COc1cc(C2/C(=C(\O)c3cc(C)ccc3C)C(=O)C(=O)N2CCN(C)C)ccc1O` (stereo not drawn) gave CYP2C19 inh 16, Cav3 T inh 0.3, CYP2C9 act 1, CYP2C19 act 0.8 and CYP2C9 inh -3.
CCOc1cccc(Oc2ncccc2C(=O)/C(C#N)=C/N(C)C)c1 was read as CYP2C19 inh 42, CYP2C9 act 0.7, CYP2C19 act 0.6 and CYP2C9 inh 27.
For O=S(=O)(NCc1cc(-c2ccccc2Cl)no1)c1ccccc1 the results were CYP2C19 inh 92*, Cav3 T inh -3.9, CYP2C9 act 2.4*, CYP2C19 act 0.1 and CYP2C9 inh -140.
For CCOC(=O)C1=C(C)N(CCCC(=O)O)C(=O)NC1c1cccc(OC)c1 (stereo not drawn) the results were Cav3 T inh 0.23.
Screening CCOC(=O)c1ccc(NC(=O)CSc2nnc(CNC(=O)c3c(F)cccc3Cl)o2)cc1 returned CYP2C19 inh 24, Cav3 T inh -0.0062, CYP2C9 act 0.4, CYP2C19 act 0.8 and CYP2C9 inh 58*.
Screening CCOC(=O)N1CCN(C(=O)CSc2nnc(COc3ccc(Cl)cc3)o2)CC1 returned CYP2C19 inh 3, Cav3 T inh -3.2*, CYP2C9 act 0.8, CYP2C19 act 1 and CYP2C9 inh 24.
O=C(CCC1=NS(=O)(=O)c2ccccc2N1)NC1CCCCCCC1 was read as CYP2C19 inh 27, Cav3 T inh 0.98, CYP2C9 act 0.8, CYP2C19 act 0.7 and CYP2C9 inh 22.
For Cc1nn(Cc2ccccc2Cl)c(C)c1NC(=O)c1cc(-c2ccc(F)cc2)on1 the results were CYP2C19 inh 10, Cav3 T inh -1.7, CYP2C9 act 0.5, CYP2C19 act 0.9 and CYP2C9 inh 50.
Screening O=C(CN1CCN(S(=O)(=O)c2ccccc2)CC1)Nc1cccc(C(F)(F)F)c1 returned CYP2C19 inh 46, Cav3 T inh -7.7*, CYP2C9 act 1, CYP2C19 act 0.5 and CYP2C9 inh 0.
`COc1cc(-c2nn3c(Cc4ccccc4)nnc3s2)cc(OC)c1OC` gave CYP2C19 inh 53*, Cav3 T inh -0.018, CYP2C9 act 0.3, CYP2C19 act 0.5 and CYP2C9 inh 70*.
`COc1ccc(N(CC(=O)NCc2ccco2)S(C)(=O)=O)cc1OC` gave CYP2C19 inh 83*, Cav3 T inh 0.66, CYP2C9 act 0.5, CYP2C19 act 0.2 and CYP2C9 inh 50.
C=CCSC1=C(C#N)C(c2ccccc2OCC)CC(=O)N1 (stereo not drawn) was read as CYP2C19 inh 93*, Cav3 T inh 0.3, CYP2C9 act 0.3, CYP2C19 act 0.1 and CYP2C9 inh 71*.
`O=C(NCc1cccnc1)c1ccc(COc2ccccc2Br)o1` gave CYP2C19 inh 79*, Cav3 T inh 0.92, CYP2C9 act 0.4, CYP2C19 act 0.2 and CYP2C9 inh 61*.
Screening O=S(=O)(c1ccccc1)c1cnn2c(C(F)(F)F)cc(-c3ccccc3)nc12 returned CYP2C19 inh -4, Cav3 T inh -0.015, CYP2C9 act 0.9, CYP2C19 act 1 and CYP2C9 inh 13.
CC1CCc2c(sc(NS(=O)(=O)c3ccccc3)c2C(=O)OC(C)C)C1 (stereo not drawn) was read as Cav3 T inh -5.1*.
`CC12CCC(C(=O)NCc3ccccc3)(OC1=O)C2(C)C` (stereo not drawn) gave CYP2C19 inh -8, Cav3 T inh 0.77, CYP2C9 act 1.2, CYP2C19 act 1.1 and CYP2C9 inh -25.
Cc1ccc(CNc2ccc3c(c2)OCO3)cc1 was read as CYP2C19 inh 22, Cav3 T inh -0.45, CYP2C9 act 0.9, CYP2C19 act 0.8 and CYP2C9 inh 10.
`CCNC(=S)N/N=C/c1ccco1` gave CYP2C19 inh 5, Cav3 T inh -0.94, CYP2C9 act 1.1, CYP2C19 act 1 and CYP2C9 inh -11.
Cc1ccsc1C(=O)OCc1csc(-c2ccccc2)n1 was read as CYP2C19 inh 6, Cav3 T inh -0.82, CYP2C9 act 1.1, CYP2C19 act 0.9 and CYP2C9 inh -6.
`COC(=O)COc1ccc(S(=O)(=O)N2CCN(c3ccccc3F)CC2)cc1C` gave CYP2C19 inh 43, Cav3 T inh -0.61, CYP2C9 act 0.7, CYP2C19 act 0.6 and CYP2C9 inh 26.
Screening COc1ccccc1NC(=O)CNS(=O)(=O)c1ccccc1 returned CYP2C19 inh 96*, Cav3 T inh -0.68, CYP2C9 act 1.5, CYP2C19 act 0 and CYP2C9 inh -54.
Screening CCc1cc2c(NCC3CCCO3)nc(C)nc2s1 (stereo not drawn) returned Cav3 T inh -1.1.
`COc1cccc(C2CC(=O)Nc3cc(OC)c(OC)c(OC)c32)c1OC` (stereo not drawn) gave CYP2C19 inh 63*, Cav3 T inh 0.064, CYP2C9 act 0.5, CYP2C19 act 0.4 and CYP2C9 inh 47.
O=C1CCCN1c1ccc(S(=O)(=O)NCCc2ccc(Cl)cc2)cc1 was read as CYP2C19 inh 80*, Cav3 T inh 0.34, CYP2C9 act 0.2, CYP2C19 act 0.2 and CYP2C9 inh 84*.
CC(CN1CCCCC1)OC(=O)c1ccc(Cl)cc1Cl (stereo not drawn) was read as CYP2C19 inh 27, Cav3 T inh 0.4, CYP2C9 act 1.1, CYP2C19 act 0.7 and CYP2C9 inh -12.
Screening COCCn1c(SCC(=O)c2ccc(CNC(C)=O)o2)nc2ccccc2c1=O returned CYP2C19 inh 17, Cav3 T inh 0.96, CYP2C9 act 0.9, CYP2C19 act 0.8 and CYP2C9 inh 11.
Screening CC(C)(C)NC(=O)CC(c1ccccc1)c1ccccc1O (stereo not drawn) returned CYP2C19 inh 90*, Cav3 T inh 0.012, CYP2C9 act 0, CYP2C19 act 0.1 and CYP2C9 inh 96*.
`CCn1c(COc2ccc(C)cc2)nnc1SCC(=O)C(C)(C)C` gave CYP2C19 inh 50, Cav3 T inh -0.26, CYP2C9 act 0.5, CYP2C19 act 0.5 and CYP2C9 inh 51*.
